SW480 rereplic – DNA re-replication induction in SW480 cells | 340,000 compounds, 1.8% hits | SW480 DNA re-replication, Hoechst DNA content imaging, 48 h | Potency, µM (doses to about 46.1 µM), most hits filed as activators | AID 624297; further: nearly all actives have a fitted effect of over 55% in size
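DNA re-replication was detected as more nuclei of elevated Hoechst intensity after 48 hr exposure to compound (23 nL pinned per well of 250 cells).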
KB-V1 MDR tox – kills drug-selected multidrug resistant KB-V1 cells; KB-V1 MDR cells viability, CellTiter-Glo, 72 h; Potency, µM (series often up to 46.1 µM), actives largely listed as cytotoxic; 400,000 compounds, 3.4% hits; further: nearly all actives have a fitted effect of over 60% in size
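Following 72 h at 37 degrees C with compound, KB-V1 cell viability was read by CellTiter-Glo luminescence, medium being phenol-red-free DMEM plus 10% FBS; concentration-response parameters came from normalized, curve-fitted qHTS data.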
KB-3-1 cytotox – kills parental KB-3-1 adenocarcinoma cells | KB-3-1 viability, CellTiter-Glo ATP luminescence, 72 h | Potency, µM (highest dose often 46.1 µM), most hits filed as cytotoxic | 400,000 compounds, 1.4% hits; further: nearly all actives have a fitted effect of over 60% in size
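72 h, 37 °C compound treatment of KB-3-1 parental cells; CellTiter-Glo added, 10 min, luminescence read. Data corrected against DMSO-only plates and normalized before curve fitting.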
ELG1 repair inh – inhibitors of ELG1-dependent DNA repair in HEK293T cells; Potency, µM (series often up to 46.1 µM), usual class: inhibitors; HEK293T ELG1-luciferase reporter, luminescence, 16 h; DNA damage induced by 5-fluorouridine; AID 504467; 330,000 compounds, 2.3% hits; further: nearly all actives have a fitted effect of over 55% in size
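Luminescence from the luciferase reporter, measured 30 min after ONE-Glo reagent at room temperature, was the read-out. Beforehand, 2,000 cells per well were exposed for 16 hr at 37 °C to 5-fluorouridine together with compound or vehicle.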
MCF10A rerep – DNA re-replication induction in MCF 10a cells | MCF 10A DNA re-replication, Hoechst nuclear intensity, 48 h | 350,000 compounds, 2.9% hits | Potency, µM (series often up to 46.1 µM), usual class: activators | AID 624296; further: nearly all actives have a fitted effect of over 50% in size
Large screens that a line does not name were inactive; ! = not active in a repeat. Shown are actives, neighbours in structure and some others; about 8.1% of the full set was active somewhere. The call rests on the fitted dose curve; in most records, active means well fitted curve in the direction sought with a large enough effect; inconclusive means small, poorly fitted or top-dose-only effect, or another doubt; inactive means no such curve, though single readings can be large; an effect the other way counts as inactive or inconclusive.

CC(=Nc1ccccc1)C1=C(O)C(Cc2ccc(O)cc2)NC1=O (stereo not given)	SW480 rereplic 0.13µM, KB-V1 MDR tox inconclusive, KB-3-1 cytotox 0.21µM, MCF10A rerep 0.46µM (no result: ELG1 repair inh)
CC(C)C[C@@H](COCc1ccc(Cl)cc1)N1CCN(C(=O)c2ccc(C(F)(F)F)cc2)CCC1=O	KB-3-1 cytotox inconclusive (no result: SW480 rereplic, ELG1 repair inh, MCF10A rerep)
c1ccc(-c2nnsc2-c2ccccc2)cc1	none
OC(CNCc1ccco1)COc1ccccc1 (stereo not given)	KB-V1 MDR tox 0.0018µM
COc1ccc(CNC(=O)c2sc(=O)n(Cc3cc(C(C)=O)ccc3OC)c2C)cc1	KB-V1 MDR tox inconclusive (no result: SW480 rereplic, ELG1 repair inh, MCF10A rerep)
CC1CN(CC(=O)Nc2ccc(S(N)(=O)=O)cc2)CC(C)O1 (stereo not given)	KB-V1 MDR tox inconclusive
Cc1ccccc1NC(=O)Cc1nc(COC(=O)c2ccc(Cl)c(S(N)(=O)=O)c2)cs1	ELG1 repair inh 5.2µM
COc1ccccc1NC(=O)C/C(N)=N/OCC(=O)Nc1cccc(Cl)c1	KB-V1 MDR tox 18µM
COCC(=O)N(CCc1ccc(OC)c(OC)c1)Cc1nc2ccccc2c(=O)[nH]1	SW480 rereplic inconclusive
Cc1cc(C[n+]2ncsc2N)c2ncccc2c1	none
COc1cccc(/C=N/Nc2ncnc(Cl)c2N)c1O	SW480 rereplic inconclusive, KB-V1 MDR tox inconclusive, KB-3-1 cytotox inconclusive, MCF10A rerep inconclusive
Cc1ccc(S(=O)(=O)Nc2ccccc2CNc2ncc(Br)cc2Br)cc1	SW480 rereplic inconclusive, KB-V1 MDR tox 2.9µM, KB-3-1 cytotox inconclusive
Cc1cccc(Cl)c1NC(=O)N1CCN(c2ccnc3cc(Cl)ccc23)CC1	ELG1 repair inh 18.3µM
COc1ccc(N2CC(C(=O)N[C@@H](C)C(=O)NCc3ccccc3OC)CC2=O)cc1 (stereo not given in full)	none
CCOc1ccc(NC(=NCc2ccc3c(c2)OCO3)SC2CC(=O)N(c3ccc(C(=O)O)cc3)C2=O)cc1 (stereo not given)	none
COC(=O)c1ccc(SCC(=O)NCc2ccccc2)c([N+](=O)[O-])c1	none
Cc1ccc(S/C(=N/S(=O)(=O)c2ccc(Cl)cc2)c2ccccc2)cc1	KB-3-1 cytotox inconclusive (no result: SW480 rereplic, ELG1 repair inh, MCF10A rerep)
C[C@@H]1CN([C@H](C)CO)C(=O)CCCn2nncc2CO[C@@H]1CN(C)S(=O)(=O)c1ccccc1F	none (no result: SW480 rereplic, ELG1 repair inh, MCF10A rerep)
Cc1nn(C(=O)c2cccc([N+](=O)[O-])c2C)c(C)c1S(=O)(=O)N1CCOCC1	none (no result: SW480 rereplic, ELG1 repair inh, MCF10A rerep)
CCCCNc1nc(-c2ccccc2)c(C(=O)OCC)cc1C#N	SW480 rereplic inconclusive, KB-V1 MDR tox 18µM, KB-3-1 cytotox inconclusive, MCF10A rerep inconclusive
COC(=O)c1cc(=O)n(Cc2ccc(F)cc2)c(=Nc2ccccc2)s1	KB-V1 MDR tox inconclusive, ELG1 repair inh inconclusive, MCF10A rerep inconclusive
O=S1(=O)CCS(=O)(=O)C1c1ccccc1	SW480 rereplic inconclusive, MCF10A rerep inconclusive (no result: ELG1 repair inh)
O=[N+]([O-])c1ccc(COc2cccc(CN3CCCCC3)c2)cc1	none (no result: ELG1 repair inh)
CCCCc1ccc(-c2csc(/C(C#N)=C\c3ccco3)n2)cc1	SW480 rereplic inconclusive, MCF10A rerep 18µM
COc1cc(/C=C(\C#N)c2nc(-c3cc4ccccc4oc3=O)cs2)ccc1O	ELG1 repair inh inconclusive, MCF10A rerep 0.92µM
OCCNc1c2ccccc2nc2ccccc12	KB-V1 MDR tox inconclusive, KB-3-1 cytotox inconclusive, ELG1 repair inh 20.6µM
Cc1ccccc1Cn1c(=N)n(CC(=O)c2ccc([N+](=O)[O-])cc2)c2ccccc21	KB-V1 MDR tox 18µM, KB-3-1 cytotox inconclusive, MCF10A rerep inconclusive
O=C(NCc1ccc(F)cc1)c1[nH]c(C(F)(F)F)nc1-c1ccccc1	none (no result: SW480 rereplic, ELG1 repair inh, MCF10A rerep)
O=C(O)CCCC(=O)Nc1nncs1	none
CC(Oc1ccc(Cl)cc1Cl)C(=O)Nc1ccncc1 (stereo not given)	KB-V1 MDR tox 9.2µM, ELG1 repair inh 5.8µM, MCF10A rerep inconclusive
Cc1ccc(NC(=O)c2ccc(NCCCN3CCOCC3)c([N+](=O)[O-])c2)cc1Cl	SW480 rereplic inconclusive, KB-V1 MDR tox 23.1µM, KB-3-1 cytotox 8.2µM, ELG1 repair inh 18.4µM, MCF10A rerep inconclusive
Cc1c(C(=O)Nc2cccc([N+](=O)[O-])c2)csc1-c1ccccc1	KB-V1 MDR tox 8.2µM, ELG1 repair inh inconclusive, MCF10A rerep inconclusive
CCOC(=O)c1cc(-c2ccc(F)cc2)n(CCC(=O)Nc2cc(OC)cc(OC)c2)c1C	none (no result: SW480 rereplic, ELG1 repair inh, MCF10A rerep)
COC(=O)c1c[nH]n2c(=O)c(Cc3ccc(F)cc3Cl)c(C)nc12	KB-V1 MDR tox 16.4µM
Cc1cnc(C(=O)Nc2ccc(N3CCN(C(=O)OC(C)(C)C)CC3)cc2)cn1	SW480 rereplic inconclusive, KB-3-1 cytotox 5.8µM, ELG1 repair inh inconclusive, MCF10A rerep inconclusive
O=C(O)COc1ccc(/C=C/c2nc3ccc([N+](=O)[O-])cc3s2)cc1	MCF10A rerep 12µM
CCOC(=O)C1=CC[C@@H](c2cccc(C)c2)N(S(=O)(=O)c2ccc(C)cc2)[C@H]1C(=O)OCC	KB-V1 MDR tox inconclusive, KB-3-1 cytotox inconclusive, MCF10A rerep inconclusive
COCCCNC(=S)N1CCN(c2ccc([N+](=O)[O-])cc2)CC1	KB-V1 MDR tox 16.4µM, KB-3-1 cytotox inconclusive, ELG1 repair inh inconclusive
Fc1cccc2sc(Nc3nc4cc5c(cc4s3)OCCO5)nc12	KB-3-1 cytotox inconclusive, ELG1 repair inh inconclusive, MCF10A rerep 5.2µM
O=c1[nH]c2ccc(Cl)cc2c(-c2ccccc2)c1N1CCN(c2ccccn2)CC1	SW480 rereplic inconclusive, KB-V1 MDR tox 13µM
Cc1c(/C=N/NC(=O)COc2ccccc2[N+](=O)[O-])c2ccccc2n1C	SW480 rereplic inconclusive, KB-V1 MDR tox inconclusive, KB-3-1 cytotox inconclusive, ELG1 repair inh inconclusive
c1cc(CSc2nnc(-c3ccc4c(c3)OCO4)o2)ccn1	KB-V1 MDR tox 23µM, ELG1 repair inh inconclusive
Cc1cc(Sc2ncnc(N)c2[N+](=O)[O-])ncn1	SW480 rereplic inconclusive, KB-V1 MDR tox inconclusive, KB-3-1 cytotox 4.6µM, ELG1 repair inh inconclusive, MCF10A rerep 2.9µM
CC[C@]12c3[nH]c4ccccc4c3CCN1C(=O)C(CC(=O)NCCC1=CCCCC1)C[C@@H]2C(=O)N1CCN(C(=O)c2ccco2)CC1 (stereo not given in full)	ELG1 repair inh inconclusive
Cc1cccc(NC(=O)C2CCCN(c3cnccn3)C2)c1 (stereo not given)	SW480 rereplic inconclusive, MCF10A rerep 18µM
O=C(CSc1nnc(-c2ccc3c(c2)OCO3)o1)Nc1ncc(Cl)cc1Cl	SW480 rereplic inconclusive, KB-V1 MDR tox inconclusive, ELG1 repair inh inconclusive, MCF10A rerep 13µM
C=CCNC(=S)N1CCN(c2ccc([N+](=O)[O-])cc2)CC1	KB-V1 MDR tox 14.6µM
COc1ccc(CN([C@H](CO)CC(C)C)S(=O)(=O)N(Cc2ccccc2)[C@H](CO)CC(C)C)cc1	KB-V1 MDR tox 16.4µM!, KB-3-1 cytotox inconclusive, ELG1 repair inh inconclusive
CC(C)(C)NC(=O)CN(C(=O)CCC(=O)Nc1nccs1)c1ccccc1F	none (no result: SW480 rereplic, ELG1 repair inh, MCF10A rerep)
CC(=O)c1cc(-c2ccccc2)n(CC(=O)Nc2ccc(C)c(C)c2)c1C	MCF10A rerep 23µM
COc1cccc(-c2nc(CS(=O)(=O)CC(=O)N3CCN(c4ccccc4)CC3)c(C)o2)c1	none (no result: SW480 rereplic, ELG1 repair inh, MCF10A rerep)
O=C(CCNC(=O)c1ccccc1Cl)Nc1ccc(Cl)c(C(F)(F)F)c1	MCF10A rerep inconclusive

Screening results from PubChem.
